Results from PubChem BioAssay.
Values without a mark were called inactive.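 Rule for the calls: active = compounds killing one labelled cell type while sparing the other, by normalised counts and ratio limits, not self-fluorescent; inactive = the rest.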

assay: differential killing of epithelial or mesenchymal cells, primary screen, imaging, PC-3E GFP, TEM4-18 mCherry, co-culture (AID 1345086); details: imaging cell counts, at 1 µM, actives lie on both sides, counts scaled to control wells, 1 = unselective;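 note: normalised mesenchymal count divided by normalised epithelial count so high means epithelial killing; cells exposed to compound for 72 h before imaging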

Structure (SMILES) | red/green cell ratio (normalised)
COC(=O)C[C@H]1C(C)(C)C(=O)[C@@H]2CC3=C4CC(=O)O[C@@H](c5ccoc5)[C@]4(C)CCC3C1(C)C2=O (stereo not given in full) | 1.01
COC(=O)CC1C(C)(C)C(OC(C)=O)[C@@H]2[C@@H](OC(C)=O)[C@]34O[C@@]2(O)C1(C)C3CC[C@]1(C)C4=CC(=O)O[C@H]1c1ccoc1 (stereo not given in full) | 1.07
COC1O[C@@H]2O[C@]3(C)CC[C@H]4[C@H](C)CC[C@@H]([C@H]1C)[C@@]24OO3 (stereo not given in full) | 0.81
C[C@@H]1O[C@@H](O[C@H]2[C@@H](Oc3cc(O)c4c(c3)O[C@H](c3ccc(O)cc3)CC4=O)O[C@H](CO)[C@@H](O)[C@@H]2O)[C@H](O)[C@H](O)[C@H]1O | 1.11
CC1=C2[C@](C)(C=CC1=O)C[C@H](O)[C@H]1[C@H](C)C(=O)O[C@]21C | 1.06
C=CC(C)(C)c1ccc2[nH]c3c(c2c1)C[C@@H]1CC[C@@]2(O)C4=CC(=O)[C@@H]5O[C@@]4(CC[C@]2(C)[C@@]31C)OC5(C)C | 1.04
O=C(Cc1ccccc1)NCC1O[C@@H](OC2C(NC(=O)Cc3ccccc3)C[C@@H](NC(=O)Cc3ccccc3)[C@H](OC3OC(COS(=O)(=O)O)[C@@H](OS(=O)(=O)O)[C@H](NC(=O)Cc4ccccc4)[C@H]3OS(=O)(=O)O)[C@H]2OS(=O)(=O)O)[C@H](OS(=O)(=O)O)[C@@H](OS(=O)(=O)O)C1OS(=O)(=O)O (stereo not given in full) | 1.14
COC1=N[C@@](OC)(C(C)C)C(=O)N[C@@]1(O)[C@H](O)c1ccccc1 | 0.8
Nc1nc2c(c(=O)[nH]1)NC(CNc1ccc(C(=O)NC(CCC(=O)O)C(=O)O)cc1)=CN2 (stereo not given) | 0.83
CO[C@H]1/C=C/C[C@@H](C)OC(=O)c2c(O)cc(O)cc2CC(=O)CCC1 | 1.01
CCCC1=CC(=O)[C@H](O)[C@H]1O | 1.01
COC(=O)/C(=C1\OC(=O)C(c2ccccc2)=C1O)c1ccccc1 | 1.05
CC(C)CCCC(C)C1CCC2C3CC[C@H]4C[C@@H](O)CC[C@]4(C)C3CC[C@]12C (stereo not given in full) | 1.05
C#C[C@]1(O)CCC2C3CCC4=CC(=O)CC[C@@H]4C3CCC21CC (stereo not given in full) | 1.14
CC1COc2c(N)c(F)cc3c(=O)c(C(=O)O)cn1c23 (stereo not given) | 0.95
CO[C@H]1C[C@H](O[C@H]2[C@H](C)[C@@H](O[C@@H]3O[C@H](C)C[C@H](N(C)C)[C@H]3O)[C@@H](C)C[C@]3(CO3)C(=O)[C@H](C)[C@@H](O)[C@@H](C)[C@@H](C)OC(=O)[C@@H]2C)O[C@@H](C)[C@@H]1O | 0.92
CC(C)=CCC/C(C)=C\CC1=C(C)C(=O)c2ccccc2C1=O | 0.98
CO/N=C1/C[C@]2(C[C@@H]3C[C@@H](C/C=C(\C)C[C@@H](C)/C=C/C=C4\COC5[C@H](O)C(C)=C[C@@H](C(=O)O3)[C@]45O)O2)O[C@H](/C(C)=C/C(C)C)[C@H]1C (stereo not given in full) | 1.32
Cc1ccc(S[C@H]2OC(COCc3ccccc3)C(OC(=O)CCC(=O)O)[C@@H]3OC(=O)N[C@H]23)cc1 (stereo not given in full) | 0.99
C#C[C@H](O)COc1ccc(C(=O)O)cc1 | 1.18
CC1=CO[C@]2(C1=O)[C@H]1C(=O)O[C@]3(C[C@@H]2C)C(C)=CC(=O)O[C@]13O | 0.85
COc1c(F)c(F)cc2c(=O)c(C(=O)NO)cn(C3CC3)c12 | 1.08
Nc1nc(Cl)nc2c1ncn2C1O[C@H](CO)[C@@H](O)[C@@H]1F (stereo not given in full) | 1.78
CC(C)CCCC(C)C1CCC2C3CC[C@H]4CCCC[C@]4(C)C3CC[C@]12C (stereo not given in full) | 0.9
O=C(O)CCc1ccccc1O | 0.97
CC(CC(=O)N1C(=O)OC[C@H]1c1ccccc1)N1CCSC1=S (stereo not given in full) | 0.94
CC(=O)OCC1=C[C@]2(O)CC3=C(CC24O[C@@H]4C1=O)[C@@]1(C)CCCC(C)(C)[C@@H]1CC3 (stereo not given in full) | 1.02
COC(=O)NC1[C@@H](O)C(O)C(CO)O[C@H]1Sc1ccccc1 (stereo not given in full) | 0.91
CC(CCC(=O)O)[C@H]1CCC2C3CC[C@@H]4CCCC[C@]4(C)C3CC[C@@]21C (stereo not given in full) | 0.93
COc1cc2c(cc1OC)C1C(=O)c3c(O)cc4c(c3OC1CO2)C=CC(C)(C)O4 (stereo not given) | 0.7
